# Reference: PubChem BioAssay (NCATS)
# Inconclusive results are not listed. A call without a number means that no potency is given here. Values without a mark were called inactive. The source made the active and inactive calls. Calls follow the shape of the dose curve; as a rule, active = well fitted curve in the direction sought with a large enough effect; inconclusive = small, poorly fitted or top-dose-only effect, or another doubt; inactive = no such curve, though single readings can be large; an effect the other way counts as inactive or inconclusive.
# Test: Primary qHTS for inhibitors of nuclear receptor binding SET domain protein 2 (NSD2) in an isogenic RCH-ACV NSD2 p.E1099K mutant (9B) (AID 1645876)
# Details: RCH-ACV NSD2 E1099K (9B) viability, CellTiter-Glo, 72 h; series mostly up to 44.9 µM
# Also: nearly all actives have a fitted effect of over 70% in size.
Compound,Potency,"activity change, negative = viability loss"
CC(=O)O[C@H]1C[C@@H](O)C(C)(C)C2C[C@@H](OC(C)=O)[C@@]3(C)C4=CCC(C(CO)CC(O)C5OC5(C)C)[C@]4(C)CCC3[C@]21C (stereo partly drawn),inactive,
CC(C)=CCC[C@](C)(O[C@@H]1O[C@H](CO[C@@H]2O[C@@H](CO)[C@H](O)[C@H]2O)[C@@H](O)[C@H](O)[C@H]1O)[C@H]1CC[C@]2(C)[C@@H]1[C@H](O)C[C@@H]1[C@@]3(C)CC[C@H](O[C@@H]4O[C@H](CO)[C@@H](O)[C@H](O)[C@H]4O[C@@H]4O[C@H](CO)[C@@H](O)[C@H](O)[C@H]4O)C(C)(C)[C@@H]3CC[C@]12C,inactive,
CC(C)=CCC(O)[C@](C)(O)C1[C@H](O)C[C@@]2(C)C3CC=C4C(C[C@H](O)[C@@H](O[C@@H]5O[C@H](CO)[C@@H](O)[C@H](O)[C@H]5O)C4(C)C)[C@]3(C)C(=O)C[C@]12C (stereo partly drawn),inactive,
CC1(C)CC[C@]2(C(=O)O[C@@H]3O[C@H](CO[C@@H]4O[C@H](CO)[C@@H](O)[C@H](O)[C@H]4O)[C@@H](O)[C@H](O[C@@H]4O[C@H](CO)[C@@H](O)[C@H](O)[C@H]4O)[C@H]3O)[C@H](O)C[C@]3(C)C(=CCC4[C@@]5(C)CC[C@H](O[C@@H]6OC[C@@H](O)[C@H](O)[C@H]6O)[C@@](C)(C(=O)O)C5CC[C@]43C)[C@@H]2C1 (stereo partly drawn),,-2.24% [at 9.23 µM]
CC1=CC2=C(C)C(=O)C(C)(O)C(O)C2CO1 (stereo not drawn),inactive,
C=C1CCC2[C@](C)(CO)CCC[C@@]2(C)[C@@H]1CCC1=CCOC1=O (stereo partly drawn),inactive,
C=C1C[C@H](O)[C@@H](O)[C@@]2(C)C1[C@@H](O)[C@H]1OC(=O)C3[C@@H](C)[C@@H](O)[C@H](O)C2[C@]31C (stereo partly drawn),inactive,
COC(=O)c1ccc(OC)cc1O[C@@H]1O[C@H](CO[C@@H]2OC[C@@H](O)[C@H](O)[C@H]2O)[C@@H](O)[C@H](O)[C@H]1O,inactive,
CC1(C)CC[C@]2(C(=O)O[C@@H]3O[C@H](CO)[C@@H](O)[C@H](O)[C@H]3O)CC[C@]3(C)C(=CCC4[C@@]5(C)CC[C@H](OC6OC(C(=O)O)C(OC7OC(CO)C(O)C(O)C7O)C(O)C6O)C(C)(C)C5CC[C@]43C)C2C1 (stereo partly drawn),,-8.98% [at 9.23 µM]
OCC1=C[C@@H](O)[C@@H]2C=CO[C@@H](O[C@@H]3O[C@H](CO)[C@@H](O)[C@H](O)[C@H]3O)[C@H]12,inactive,

# Test: Primary qHTS for inhibitors of nuclear receptor binding SET domain protein 2 (NSD2) in an RCH-ACV wild type WT cells (2C) (AID 1645877)
# Details: RCH-ACV (leukaemia line) NSD2 WT (2C) viability, CellTiter-Glo, 72 h; series mostly up to 44.9 µM
Compound,Potency,"activity change, negative = cell killing",outcome
NC1Nc2ccccc2C1(N)CC1NC(=O)C(Cc2ccccc2)NC(=O)C(Cc2ccccc2)NC1=O (stereo not drawn),inactive,,
O=C(O)c1ccc(NC(=O)[C@H](CC2CCCC2)n2cnc(C(F)(F)F)c2)nc1,inactive,,
C/C(=C\CCC1(C)C2CC3C(C2)C31C)C(=O)O (stereo not drawn),inactive,,
CCC(C)/C=C(C)/C=C/C1=CC2=C(Cl)C(=O)C(C)(OC(C)=O)C(=O)C2=CN1C(CC(=O)O)C(=O)O (stereo not drawn),inactive,,
CC(C)c1ccc2c(c1)CCC1[C@](C)(C(=O)O)CCC[C@]21C (stereo partly drawn),inactive,,
COCC1OC(n2cnc3c(=O)[nH]cnc32)C(O)C1O (stereo not drawn),inactive,,
OCC(O)C(c1c[nH]c2ccccc12)c1c[nH]c2ccccc12 (stereo not drawn),inactive,,
COc1cc(CC2COC(c3ccc(OC4OC(CO)C(O)C(O)C4O)c(OC)c3)C2CO)ccc1O (stereo not drawn),inactive,,
C/C=C(/C)C(=O)OC1C(OC(C)=O)C23C(O)OC4(CCC5C6(C)CCC(OC7OC(C(=O)O)C(O)C(OC8OC(CO)C(O)C(O)C8OC8OC(C)C(O)C(O)C8OC8OCC(O)C(O)C8O)C7OC7OC(CO)C(O)C(O)C7O)C(C)(C)C6CCC5(C)C4(C)CC2OC(C)=O)C3CC1(C)C (stereo not drawn),,3.76% [at 9.23 µM],
Fc1cccc(CN(C2=NCCN2)c2c(Cl)cccc2Cl)c1,inactive,,
CC1(C(=O)O)CC[C@]2(C(=O)OC3OC(CO)C(O)C(O)C3O)CC[C@]3(C)C(=CCC4[C@@]5(C)CC[C@H](OC6OCC(O)C(O)C6OC6OC(CO)C(O)C(O)C6O)C(C)(C)C5CC[C@]43C)C2C1 (stereo partly drawn),,-0.731% [at 9.23 µM],
C[C@@H]1O[C@@H](O[C@H]2[C@H](O[C@H]3[C@H](O[C@H]4CC[C@@]5(C)C(CC[C@]6(C)C5CC=C5[C@@H]7CC(C)(C)C[C@@H](O)[C@]7(C)CC[C@]56C)[C@@]4(C)CO)O[C@H](C(=O)O)[C@@H](O)[C@@H]3O)O[C@H](CO)[C@H](O)[C@@H]2O)[C@H](O)[C@H](O)[C@H]1O (stereo partly drawn),,,inactive [at 9.23 µM]
C=C(C(=O)O)C1CC(O)C2(C)CCCC(C)(O)C2C1 (stereo not drawn),inactive,,
O=C(OC[C@H]1O[C@H](O[C@]2(CO)O[C@H](CO)[C@@H](O)[C@@H]2O)[C@H](O)[C@@H](O)[C@@H]1O)c1ccc(O)cc1,inactive,,
CC1(C)CC[C@]2(C(=O)O)CC[C@]3(C)C(=CCC4[C@@]5(C)C(=O)C[C@H](O)[C@@](C)(CO)C5CC[C@]43C)[C@@H]2C1 (stereo partly drawn),inactive,,
CC(=O)OC1C(O)/C(C)=C\C2C(OC(=O)c3ccccc3)C(C)CC2(OC(C)=O)C(OC(C)=O)C(C)/C=C/C(C)(C)C1OC(C)=O (stereo not drawn),inactive,,
COc1cc(O)cc(O[C@@H]2O[C@H](CO)[C@@H](O[C@@H]3OC[C@](O)(CO)[C@H]3O)[C@H](O)[C@H]2O)c1OC,inactive,,
O=C(O)CCc1cccc(O)c1O[C@@H]1O[C@H](CO)[C@@H](O)[C@H](O)[C@H]1O,inactive,,
C=C1C(=O)OC[C@H]2C(C(=O)O)=CC3CC(C)(C)C[C@@]132 (stereo partly drawn),inactive,,

Compound,Potency,"activity change, negative = cell killing",outcome
C[C@H](/C=C/[C@@]1(O)[C@H](C)CC(=O)CC1(C)C)O[C@@H]1O[C@H](CO[C@@H]2OC[C@@H](O)[C@H](O)[C@H]2O)[C@@H](O)[C@H](O)[C@H]1O,inactive,,
CC1CC(=O)[C@]2(O)C(C(=O)OCCc3ccc(O)cc3)=CO[C@@H](O[C@@H]3O[C@H](CO)[C@@H](O)[C@H](O)[C@H]3O)[C@H]12 (stereo partly drawn),inactive,,
CC(=O)/C=C/[C@H]1[C@](C)(O)[C@@H](O)[C@H](O)C2C(C)(C)CCC[C@@]21C (stereo partly drawn),inactive,,
CC(C)(O)C(O)C(=O)OCc1ccc(O[C@@H]2O[C@H](CO)[C@@H](O)[C@H](O)[C@H]2O)cc1 (stereo partly drawn),inactive,,
CC1CCC2C(C)(C)[C@H](O)CC[C@]2(C)C12Cc1c(O)cc3c(c1O2)CN(C(CCC(=O)O)C(=O)O)C3=O (stereo partly drawn),inactive,,
NC[C@@H]1O[C@@H](O[C@@H]2[C@@H](O[C@@H]3O[C@H](CO)[C@@H](O)[C@H]3O)[C@H](O)[C@@H](N)C[C@H]2N)[C@@H](N)[C@H](O)[C@H]1O,,,inactive [at 9.23 µM]
CC/C=C\CC1C(CC(=O)O)CCC1OC1OC(CO)C(O)C(O)C1O (stereo not drawn),inactive,,
C=CC(C)(O)CC/C=C(\C)C(=O)O[C@@H]1[C@@H](O)[C@H](OC(C)(C=C)CC/C=C(\C)C(=O)O)O[C@H](CO)[C@H]1OC(=O)/C(C)=C/CCC(C)(O)C=C (stereo partly drawn),inactive,,
CC1(C)CCCC2(C)c3c4c(c(=O)oc(=O)c3=CCC12)=CCC1C(C)(C)CCCC41C (stereo not drawn),inactive,,
CC(=O)O[C@H]1C[C@@H](O)C(C)(C)C2C[C@@H](OC(C)=O)[C@@]3(C)C4=CCC(C(CO)CC(O)C5OC5(C)C)[C@]4(C)CCC3[C@]21C (stereo partly drawn),inactive,,
CC(C)=CCC[C@](C)(O[C@@H]1O[C@H](CO[C@@H]2O[C@@H](CO)[C@H](O)[C@H]2O)[C@@H](O)[C@H](O)[C@H]1O)[C@H]1CC[C@]2(C)[C@@H]1[C@H](O)C[C@@H]1[C@@]3(C)CC[C@H](O[C@@H]4O[C@H](CO)[C@@H](O)[C@H](O)[C@H]4O[C@@H]4O[C@H](CO)[C@@H](O)[C@H](O)[C@H]4O)C(C)(C)[C@@H]3CC[C@]12C,inactive,,
CC(C)=CCC(O)[C@](C)(O)C1[C@H](O)C[C@@]2(C)C3CC=C4C(C[C@H](O)[C@@H](O[C@@H]5O[C@H](CO)[C@@H](O)[C@H](O)[C@H]5O)C4(C)C)[C@]3(C)C(=O)C[C@]12C (stereo partly drawn),inactive,,
CC1(C)CC[C@]2(C(=O)O[C@@H]3O[C@H](CO[C@@H]4O[C@H](CO)[C@@H](O)[C@H](O)[C@H]4O)[C@@H](O)[C@H](O[C@@H]4O[C@H](CO)[C@@H](O)[C@H](O)[C@H]4O)[C@H]3O)[C@H](O)C[C@]3(C)C(=CCC4[C@@]5(C)CC[C@H](O[C@@H]6OC[C@@H](O)[C@H](O)[C@H]6O)[C@@](C)(C(=O)O)C5CC[C@]43C)[C@@H]2C1 (stereo partly drawn),,-1.62% [at 9.23 µM],
CC1=CC2=C(C)C(=O)C(C)(O)C(O)C2CO1 (stereo not drawn),inactive,,
C=C1CCC2[C@](C)(CO)CCC[C@@]2(C)[C@@H]1CCC1=CCOC1=O (stereo partly drawn),inactive,,
C=C1C[C@H](O)[C@@H](O)[C@@]2(C)C1[C@@H](O)[C@H]1OC(=O)C3[C@@H](C)[C@@H](O)[C@H](O)C2[C@]31C (stereo partly drawn),inactive,,
COC(=O)c1ccc(OC)cc1O[C@@H]1O[C@H](CO[C@@H]2OC[C@@H](O)[C@H](O)[C@H]2O)[C@@H](O)[C@H](O)[C@H]1O,inactive,,
CC1(C)CC[C@]2(C(=O)O[C@@H]3O[C@H](CO)[C@@H](O)[C@H](O)[C@H]3O)CC[C@]3(C)C(=CCC4[C@@]5(C)CC[C@H](OC6OC(C(=O)O)C(OC7OC(CO)C(O)C(O)C7O)C(O)C6O)C(C)(C)C5CC[C@]43C)C2C1 (stereo partly drawn),,-22.4% [at 9.23 µM],
OCC1=C[C@@H](O)[C@@H]2C=CO[C@@H](O[C@@H]3O[C@H](CO)[C@@H](O)[C@H](O)[C@H]3O)[C@H]12,inactive,,
